Data reported in PubChem BioAssay.
Activity calls are given as the source filed them. Unless noted, no rule for the calls is given here.

Experiments:
[1] = compound effects on lung adenocarcinoma cell viability – A549, calcein-AM fluorescence, 48 h, basal, profiling panel (AID 1162); conditions: higher = more signal; also: test concentration not given here
[2] = compound effects on differentiated 3T3-L1 adipocyte viability – cell-based, 3T3-L1 adipocytes, calcein-AM fluorescence, 48 h, basal, profiling panel (AID 1163); conditions: 3T3-L1 adipocytes viability, higher = more signal; also: test concentration not given here
[3] = compound effects on hepatocellular carcinoma cell viability – HepG2, calcein-AM fluorescence, 48 h, basal, profiling panel (AID 1164); conditions: higher = more signal; also: test concentration not given here
[4] = compound effects on multiple myeloma cell viability – MM1S, calcein-AM fluorescence, 48 h, basal, profiling panel (AID 1165); conditions: higher = more signal; also: test concentration not given here
[5] = calcein-AM signal in unstimulated myeloma cells – cell-based, calcein-AM fluorescence, 48 h, PK04 Diversity Set, profiling panel (AID 1166); conditions: RPMI8226 myeloma viability, higher = more signal;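 also: cells grown under basal conditions without added stimulus; test concentration not given here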
[6] = JC-1 mitochondrial signal, unstimulated HepG2 cells – cell-based, JC-1 fluorescence, 24 h, 100 nL compound, profiling panel (AID 1167); conditions: HepG2 mitochondrial potential, higher = more signal; also: test concentration not given here
[7] = JC-1 mitochondrial signal, unstimulated adipocytes – cell-based, JC-1 fluorescence, 3T3-L1 adipocytes, 24 h, 100 nL compound, profiling panel (AID 1168); conditions: JC-1 mitochondrial fluorescence, higher = more signal, called active from +8 up or from −8 down; also: test concentration not given here
[8] = JC-1 mitochondrial signal, unstimulated myeloma cells – cell-based, JC-1 fluorescence, RPMI8226, 24 h, 100 nL compound, profiling panel (AID 1169); conditions: JC-1 mitochondrial potential fluorescence, higher = more signal; also: test concentration not given here
[9] = JC-1 mitochondrial signal, unstimulated MM1S myeloma – cell-based, JC-1 fluorescence, 24 h, 100 nL compound, profiling panel (AID 1170); conditions: MM1S mitochondrial potential, higher = more signal; also: test concentration not given here
[10] = resazurin metabolic signal in A549 cells – cell-based, resazurin fluorescence, 24 h, PK04 Diversity Set, profiling panel (AID 1171); conditions: A549 viability, higher = more signal, called active from +8 up or from −8 down; also: test concentration not given here
[11] = resazurin metabolic signal in HepG2 cells – cell-based, resazurin fluorescence, 24 h, PK04 Diversity Set, profiling panel (AID 1172); conditions: HepG2 viability, higher = more signal; also: test concentration not given here
[12] = budding yeast growth changes without added modifier – OD600, strain BY4716, 24 h, basal condition, primary screen (AID 1173); conditions: S. cerevisiae BY4716 growth, OD600, 24 h; higher = more signal, called active from +8 up or from −8 down
[13] = viability profiling in MM1S myeloma cells – cell-based, resazurin fluorescence, basal, 24 h, PK04 Diversity Set, profiling panel (AID 1174); conditions: higher = more signal, called active from +8 up or from −8 down; also: test concentration not given here
[14] = target: Dihydroorotate dehydrogenase (quinone), mitochondrial (Plasmodium falciparum (isolate 3D7)) (UniProt Q08210); experiment: inhibition of P. falciparum DHODH – biochemical, C-terminal His tag, absorbance 600 nm, primary screen (AID 1175); conditions: PfDHODH enzyme, DCIP absorbance 600 nm; higher = more signal, called active from +8 up or from −8 down;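 also: recombinant parasite enzyme with a five histidine tag at its C terminus; test concentration not given here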
Sequence of Dihydroorotate dehydrogenase (quinone), mitochondrial (Plasmodium falciparum (isolate 3D7)) (Q08210 whole entry, looked up): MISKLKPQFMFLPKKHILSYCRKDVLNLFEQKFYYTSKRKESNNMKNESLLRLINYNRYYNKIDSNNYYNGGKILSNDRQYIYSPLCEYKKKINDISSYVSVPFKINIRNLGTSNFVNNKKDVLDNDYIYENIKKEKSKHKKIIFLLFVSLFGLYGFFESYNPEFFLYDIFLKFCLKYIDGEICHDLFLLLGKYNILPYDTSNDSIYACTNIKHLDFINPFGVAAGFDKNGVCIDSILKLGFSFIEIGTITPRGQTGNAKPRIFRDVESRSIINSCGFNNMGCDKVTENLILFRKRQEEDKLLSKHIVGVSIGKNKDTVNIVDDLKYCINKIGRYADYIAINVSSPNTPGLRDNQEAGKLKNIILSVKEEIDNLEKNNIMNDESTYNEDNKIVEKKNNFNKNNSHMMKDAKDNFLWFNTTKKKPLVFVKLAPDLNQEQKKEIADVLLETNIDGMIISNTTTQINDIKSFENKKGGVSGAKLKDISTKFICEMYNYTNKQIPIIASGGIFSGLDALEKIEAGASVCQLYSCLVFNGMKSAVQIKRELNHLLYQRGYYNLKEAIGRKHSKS

[15] = inhibition of PAO1 biofilm formation – strain PAO1, LB-PBS medium, absorbance 600 nm, primary screen (AID 1176); also: test concentration not given here; conditions: P. aeruginosa PAO1 growth/biofilm, A600, 12 h; higher = more signal
[16] = growth modulation of vineyard yeast isolate – strain RM11-1a, OD600, basal, 24 h, primary screen (AID 1177);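 also: cultures grown under basal conditions with no added stressor; test concentration not given here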; conditions: S. cerevisiae RM11-1a growth, OD600, 24 h; higher = more signal, called active from +8 up or from −8 down
[17] = growth of efflux-deficient E. coli DRC39 – strain DRC39, OD650, 24 h, E. coli filamentation inducers, primary screen (AID 1178);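 also: growth measured as culture turbidity by optical density at 650 nm; test concentration not given here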; conditions: E. coli DRC39 acrAB, higher = more signal, called active from +8 up or from −8 down
[18] = growth of efflux-deficient E. coli DRC39 – strain DRC39, OD650, 48 h, E. coli filamentation inducers, primary screen (AID 1179);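 also: screen aims at cell division blockers that make cells filament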; conditions: E. coli DRC39 delta-acrAB growth, higher = more signal, called active from +8 up or from −8 down
[19] = viability profiling in RPMI8226 myeloma cells – cell-based, resazurin fluorescence, basal, 24 h, PK04 Diversity Set, profiling panel (AID 1180); conditions: higher = more signal;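 also: RPMI8826 multiple myeloma cell line at 5000 cells per well; test concentration not given here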
[20] = target: E3 ubiquitin-protein ligase XIAP (Homo sapiens) (UniProt P98170); experiment: small molecules binding XIAP protein – biophysical, small-molecule microarray, fluorescence 635 nm, primary screen (AID 1181); conditions: higher = more signal;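 also: score merges 667 nm emission and signal to noise over triplicate slides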
Sequence of E3 ubiquitin-protein ligase XIAP (Homo sapiens) (P98170 whole entry, looked up): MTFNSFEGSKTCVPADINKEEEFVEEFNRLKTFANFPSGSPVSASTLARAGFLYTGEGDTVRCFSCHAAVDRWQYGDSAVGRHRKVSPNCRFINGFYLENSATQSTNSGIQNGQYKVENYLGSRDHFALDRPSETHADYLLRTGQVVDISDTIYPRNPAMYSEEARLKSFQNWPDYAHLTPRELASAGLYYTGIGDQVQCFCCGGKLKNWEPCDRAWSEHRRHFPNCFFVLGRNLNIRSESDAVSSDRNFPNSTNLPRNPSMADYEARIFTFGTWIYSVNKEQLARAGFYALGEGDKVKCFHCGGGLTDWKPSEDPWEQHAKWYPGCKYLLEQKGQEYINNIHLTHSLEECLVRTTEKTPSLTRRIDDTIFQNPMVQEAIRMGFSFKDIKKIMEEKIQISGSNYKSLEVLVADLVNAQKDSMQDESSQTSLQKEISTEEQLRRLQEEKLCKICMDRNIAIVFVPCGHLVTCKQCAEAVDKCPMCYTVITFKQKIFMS

SMILES	z-score [1]	z-score [2]	z-score [3]	z-score [4]	z-score [5]	z-score [6]	z-score [7]	z-score [8]	z-score [9]	z-score [10]	z-score [11]	z-score [12]	z-score [13]	composite z-score [14]	z-score [15]	z-score [16]	z-score [17]	z-score [18]	z-score [19]	composite z-score [20]
COC(=O)c1cn(C[C@@H](Cc2ccccc2)NC(=O)N[C@H](CO)CCc2oc(C(C)=O)c(C(=O)OC)c2C(=O)OC)nn1	-0.282	0.53	-0.0248	0.408	0.206	0.629	1.09 (inactive)	-0.0706	0.962	0.0604 (inactive)	0.0852	-1.3 (inactive)	0.438 (inactive)	0.223 (inactive)	-0.227 (inactive)	-0.504 (inactive)	1.3 (inactive)	0.604 (inactive)	-0.181	-0.02
COC1OC[C@]2(C)[C@H]3C4=C(CN2C(=O)OC(C)(C)C)[C@H](C)C(CO)C(CO)C4CC[C@@H]13 (stereo not given in full)	0.657	0.281	1.3	0.728	-0.944	2.82	0.0682 (inactive)	0.287	-1.08	-0.634 (inactive)	-1.1	1.14 (inactive)	-1.25 (inactive)	-0.0528 (inactive)	0.523 (inactive)	1.06 (inactive)	-0.34 (inactive)	0.154 (inactive)	-0.975	0.243
O=C1C[C@@](C(=O)NCCN2CCOCC2)(c2ccc([N+](=O)[O-])cc2)[C@@H](c2ccc(CO)cc2I)N1C1CCCCC1	0.465	0.267	-0.696	-1.55	-0.764	2.87	0.264 (inactive)	-0.444	0.267	2.01 (inactive)	0.95	-2.72 (inactive)	1.11 (inactive)	0.362 (inactive)	-0.261 (inactive)	-1.19 (inactive)	0.497 (inactive)	0.356 (inactive)	0.891	0.0223
[N-]=[N+]=NCc1ccccc1[C@@H]1OC(c2ccc(OCCCO)cc2)=N[C@]1(CCS(=O)(=O)c1ccccc1)C(=O)NCC(O)CO (stereo not given in full)	1.3	0.273	1.4	0.481	1.67	-0.142	0.0693 (inactive)	-0.0493	-0.198	-0.911 (inactive)	-0.618	-0.543 (inactive)	-0.121 (inactive)	-0.716 (inactive)	0.563 (inactive)	-0.397 (inactive)	0.488 (inactive)	1.2 (inactive)	-0.471	0.0731
CCCNC(=O)[C@@]1(c2ccc([N+](=O)[O-])cc2)CC(=O)N(C2CCCCC2)[C@@H]1c1ccc(CO)cc1	0.663	0.29	0.196	-0.409	0.46	0.536	-1.19 (inactive)	-0.506	0.773	1.13 (inactive)	-0.347	0.262 (inactive)	0.411 (inactive)	0.666 (inactive)	0.304 (inactive)	1.83 (inactive)	0.117 (inactive)	-0.194 (inactive)	0.543	-0.173
CC=CC(O)C1C=CC2C(=O)N(c3ccccc3)C(=O)C2N1Nc1ccccc1F (stereo not given)	-1.68	-0.161	-0.182	0.807	-1.85	-0.866	-0.961 (inactive)	0.367	-0.254	-0.548 (inactive)	-0.471	-0.383 (inactive)	-0.424 (inactive)	-0.813 (inactive)	1.21 (inactive)	0.503 (inactive)	-0.382 (inactive)	-0.279 (inactive)	-0.788	0.181
CC(C)(C)OC(=O)CC[C@]1(C(=O)NCc2ccccc2)N=C(c2ccc(OCCCO)cc2)O[C@H]1c1ccccc1CN=[N+]=[N-]	0.858	-0.0665	2.17	-0.863	0.213	1.17	0.0993 (inactive)	-0.518	-0.773	-0.768 (inactive)	-1.08	0.103 (inactive)	-1.49 (inactive)	0.281 (inactive)	0.702 (inactive)	0.53 (inactive)	0.414 (inactive)	0.391 (inactive)	-0.551	0.0942
C[C@@H]1ON(c2ccc(C(=O)OC(C)(C)C)cc2)[C@H](c2ccc(O)cc2)[C@H]1C(=O)N1C(=O)OC[C@H]1Cc1ccccc1	-1.68	0.82	-4.85	-3.31	-4.04	-3.38	-0.493 (inactive)	-0.877	-2.81	-1.31 (inactive)	-1.61	0.479 (inactive)	-1.04 (inactive)	0.771 (inactive)	0.212 (inactive)	0.351 (inactive)	-0.682 (inactive)	-0.118 (inactive)	-0.687	-0.13
COc1ccc(C(O)C2C=CC3C(=O)N(c4ccccc4)C(=O)C3N2Nc2ccc([N+](=O)[O-])cc2)cc1 (stereo not given)	-0.27	-1.06	0.168	-0.495	0.0223	-0.378	-1.52 (inactive)	0.0302	-0.909	0.0404 (inactive)	-0.724	0.402 (inactive)	-0.754 (inactive)	-0.0727 (inactive)	0.837 (inactive)	0.613 (inactive)	-1.2 (inactive)	-0.996 (inactive)	-0.502	0.21
